Screening results: PubChem, Broad Institute
The list is a sample of the results.
aSyn UTR act: Activators via SNCA 5'UTR binding, MLPCN; alpha-synuclein 5'UTR reporter, activators screen; activity score, % (tested at 7.5 µM), hits read low; actives 7.1% (n = 300,000); AID 1814, 2009; in the data active = activity score below about -60%
An asterisk follows results filed as active.

SMILES	aSyn UTR act
O=C(COc1ccccc1)Nc1ccc2c(c1)nc1n2CCOC1	-85*
CN(Cc1cnc2nc(N)nc(N)c2n1)c1ccc(C(=O)N[C@@H](CCC(=O)O)C(=O)O)cc1	78
O=C(CSc1ccccn1)Nc1ccc2ccccc2c1	-159*
COc1ccc(-c2nsc3c(N4CCCC4)ncnc23)cc1	70
Cc1ccc(-n2c(C)cc(C(=O)CSc3nncs3)c2C)cc1	-172*
Fc1cccc(F)c1CSc1nc2ccccc2[nH]1	-127*
O=C1c2ccccc2S(=O)(=O)c2cc(N3CCOCC3)ccc21	76
Cc1cc(=O)[nH]c2nnc(-c3ccc(Br)cc3)n12	-62*
CSc1nnc2c(n1)OC(C)N(C(=O)c1ccccc1)c1ccccc1-2 (stereo not given)	-65*
COc1ccccc1C(=O)Nc1nc2cc3c(cc2s1)OCO3	-122*
Cc1ccc(C2Cc3cc(O)c(O)cc3CN2)cc1 (stereo not given)	89
Cc1ccc(-n2nc3ccc(NC(=S)NC(=O)/C=C/c4ccco4)cc3n2)cc1	-96*
COc1ccc(C(=O)/C(=C/N(C)C)S(=O)(=O)c2ccccc2)cc1	-160*
FC(F)(F)c1ccc(-c2nnc(-c3cccnc3)o2)cc1	-88*
N#Cc1c(N2CCCC2)nc(N)c2c(N)nc(N3CCCC3)cc12	-173*
CC(=O)c1sc(N/N=C/c2cccc(O)c2)nc1C	-338*
COc1ccc(C)cc1NC(=O)C1COc2ccccc2O1 (stereo not given)	-67*
c1ccc(-c2noc(CC3CCCCC3)n2)nc1	-69*
CC(=O)Cn1nnc2sc3c(c2c1=O)CCC(C(C)(C)C)C3 (stereo not given)	-113*
CCCOC(=O)c1sc2nc3c(cc2c1N)C(=O)CCC3	-152*
O=C1NC(c2ccccc2Cl)=N/C1=C/c1ccco1	-142*
CCCCOc1ccc(-c2cnc3ccccc3n2)cc1	101
N#Cc1nc(-c2ccc(Cl)cc2)oc1NCCc1ccccn1	-156*
CC(C)(C)n1cnc2cc(NCc3cccs3)ccc21	-102*
O=C(/C=C/c1ccccc1)NCCc1c[nH]c2ccccc12	-111*
SMILES	aSyn UTR act
CCCC(=O)Nc1nc(-c2ccc(Cl)s2)cs1	-114*
CCc1ccc(C2=NN(S(C)(=O)=O)C(c3cccs3)C2)cc1 (stereo not given)	-92*
O=C(N/N=C/c1ccc(OC(=O)c2cccs2)cc1)c1ccccn1	-98*
C/C(=N\Nc1nc(C(C)(C)C)cs1)c1ccc(O)cc1	-107*
Cc1ccccc1-c1nnc(Cc2ccccc2)o1	-137*
CC1CCC(NC(=O)c2cc3c(s2)CCCC3)CC1 (stereo not given)	-116*
COc1ccc(NC(=S)Nc2ccc3nsnc3c2)cc1	-207*
O=C(Nc1nc(-c2ccc(Cl)s2)cs1)c1cccs1	-276*
CS(=O)(=O)c1ccc(Cl)c(NC(=O)CCl)c1	-88*
CC(C)C(=O)Nc1nnc(NC(=S)Nc2ccccc2)s1	-127*
COc1ccc(-c2csc(Nc3ccc(C)cn3)n2)cc1OC	-120*
Cc1ccccc1OCc1nc(-c2ccccc2)no1	-178*
COc1ccc(-c2nc3ccccn3c2NCc2ccc3c(c2)OCO3)cc1	-91*
COc1ccc(CSc2nnc(SCc3ccc([N+](=O)[O-])cc3)s2)cc1	-122*
CC1(c2ccccc2)CC(c2ccccc2)=Nc2ccccc2N1 (stereo not given)	-104*
Cn1cc(/C=C2/SC(=O)N(c3ccccc3)C2=O)c2ccccc21	-221*
CCn1cc(Br)c(C(=O)Nc2ccccc2C(=O)OC)n1	-88*
CCOC(=O)c1[nH]c2c(c1-c1ccccc1)C(=O)CC(c1ccccc1)C2 (stereo not given)	-66*
CC(O)CNCCCCOc1ccc(OCc2ccccc2)cc1 (stereo not given)	-93*
COc1cc(/C=N/Nc2ccccn2)ccc1OCC(C)C	-127*
O=C(Nc1ccc2oc(-c3ccncc3)nc2c1)c1ccc([N+](=O)[O-])o1	-118*
O=C1S/C(=C\C=C\c2ccco2)C(=O)N1c1ccc(O)cc1	-245*
CC(NC(=O)c1cc(COc2cccc(C(F)(F)F)c2)on1)c1nccs1 (stereo not given)	-62*
Cc1ccc2c(c1)C1CN(C)CCC1N2C(=O)COc1ccc(N(C)C(=O)C(C)(C)C)cc1 (stereo not given)	-67*
Cc1ccc(NC(=O)Nc2cccnc2)cc1Cl	-111*
SMILES	aSyn UTR act
COc1cc(OC)cc(-c2nc(-c3ccccc3)no2)c1	-140*
COc1ccc(C(C(=O)NC2CCCCC2)N(C(=O)CCl)c2cccc(Cl)c2)cc1 (stereo not given)	-74*
O=C(Nc1ccc2c(c1)OCO2)C1COc2ccccc2O1 (stereo not given)	-177*
CC1(C)CC(=O)/C(=N/Nc2ccc(Cl)cc2)CO1	-230*
CCC(C)NC(=O)c1ccc2c(Cl)c3c(nc2c1)CCC3 (stereo not given)	-164*
COc1cccc(-c2nn(C)c3sc(C(=O)NCCCN(C)Cc4ccccc4)cc23)c1	-76*
O=C(CSc1nc2ccccc2[nH]1)Nc1nc(-c2ccc(Br)cc2)cs1	-76*
COc1ccccc1OCC(=O)Nc1nc(C)c(C)s1	-83*
CCn1c(C)nc2c(C)[n+](CC(=O)c3ccc(Br)cc3)ccc21	-106*
CCC(=O)Nc1ccc(C(=O)OCc2ccccc2Cl)cc1	-168*
O=C(Nc1ccc(C(F)(F)F)cn1)Nc1cccs1	-76*
O=C(NC(=S)Nc1cccnc1Cl)c1ccc(F)cc1	-124*
CCCCCN1CC(O)=C(c2nc3ccccc3[nH]2)C1=N	-117*
COc1cccc(C(=O)Oc2c(Br)cc(Br)cc2/C=N/NC(=O)c2cc(C)[nH]n2)c1	64
N/C(=N\OC(=O)c1csnn1)c1ccc(C(F)(F)F)cc1	-67*
CCN1CCN(C(CNC(=O)c2ccc3c(c2)OCO3)c2cccnc2)CC1 (stereo not given)	-69*
Cc1cc(C)n2nc(-c3ccccc3)cc2n1	-97*
O=c1cc(Cl)[nH]c(=O)n1Cc1ccc(F)cc1	-87*
CC(C)(C)c1ccc(OC(=O)N2CCOCC2)cc1	-111*
O=[N+]([O-])/C=C\c1ccc(N2CCCC2)c(F)c1	-142*
CCN(CC)S(=O)(=O)c1ccc(N2CCc3ccccc3C2)nc1	-78*
CCOc1ccc(-c2cc(CCCC(=O)NCCCOC)no2)cc1	87
Cc1ccc(C(=O)Nc2cccc(C(=O)N3CCN(C)CC3)c2)cc1	-98*
COc1ccc(CC(=O)N2CCC(c3ccccc3)C2)cc1 (stereo not given)	-65*
CC(=O)Nc1cccc(NC(=O)Nc2ccc(C)c(Cl)c2)c1	-118*
SMILES	aSyn UTR act
CCOc1ccc(-c2nc(C)c(C(C)=O)n2O)cc1	-173*
CCSc1ccc(-c2cccc([N+](=O)[O-])c2)nn1	-89*
CC1CCCCN1C(=O)c1cc(-c2ccc(Cl)c(Cl)c2)on1 (stereo not given)	-222*
CCOc1cccc2sc(NC(=O)c3ccc(Br)s3)nc12	-81*
Cc1cc(/C=C2/C(=O)N(C)C(=S)N2C)c(C)n1C1CC1	-140*
CC(=O)c1cnc2c(-c3ccccc3)cnn2c1C	-68*
O=C(Nc1nnc(C2CC2)o1)c1ccc(S(=O)(=O)N2CCCc3ccccc32)cc1	63
CCN1CCN(c2ccc(NC(=O)c3ccc4c(c3)OCO4)cc2)CC1	-123*
Cc1[nH]n(-c2nc(-c3cccc([N+](=O)[O-])c3)cs2)c(=O)c1C	-135*
N#C/C(=C/c1ccc(OCc2ccccc2)cc1)C(=O)NC1CCCCC1	-121*
Cc1cc(C)cc(C(=O)NC(=S)Nc2ccc3c(c2)OCCO3)c1	-219*
Cc1ccc2nc(/C=C/c3cccc(F)c3)ccc2c1	-172*
